Test results published in PubChem BioAssay (NCI).
This is part of a sample that, as a whole, favours compounds with a hit. Of some 83,000 tested, about 20% had one in any assay.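 Compound tested at a single concentration for 48 hours in 96-well plates; a percent growth value below 10 was scored as active.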 Unmarked numbers belong to inactive results. Calls of active or inactive are those of the source.

Test system: NCI-H322M lung
Experiment: NCI-60 one-dose screen, 48 h (100 = growth as untreated, 0 = no growth, -100 = all killed)
Details: 10 µM unless noted
Method: Growth inhibition of the NCI-H322M human Non-Small Cell Lung tumor cell line is measured as a screen for anti-cancer activity. Cells are grown in 96 well plates and exposed to the test compound for 48 hours. Compounds are tested at a single concentration, which is 10^-5 M for most compounds. The reported endpoint is percent growth (GI% or GIPRCNT), where numbers from 0 - 100% represent growth inhibition, and numbers from -100% - 0 represent cell death. For example, a value of 40 represents 60% growth inhibition. A value of 0 means no net growth occurred over the course of the experiment. A value of -40 indicates 40% of cells at the beginning of the experiment died by the end of the experiment. A value of -100 means all cells are dead at the end of the experiment.
NCI-60 Human Tumor Cell Lines Screen was performed using the standard one-dose NCI protocol, which is described in more detail at https://dtp.cancer.gov/discovery_development/nci-60/default.htm.
Compounds with GIPRCNT values below 10 were considered active. Activity score was based on GIPRCNT using the following formula: […]
Score is 0 for GIPRCNT values of 100 or above, 50 for GIPRCNT values of 0, and 100 for GIPRCNT values of -100.

| Structure (SMILES) | growth |
| --- | --- |
| CC(=O)OCCC/C(=C\c1ccc2ccccc2c1)[N+](=O)[O-] | 83.2% |
| CC1(COc2ccc3c(c2)ncn3-c2ccc3cccc(N4CCC(N)CC4)c3n2)COC1 | 41.1% |
| N#CCNC(=O)c1ccc(-c2ccnc(Nc3ccc(N4CCOCC4)cc3)n2)cc1 | 39.2% |
| CC(C)(C)c1ccc(Cn2cc(CSc3nc4ccccc4s3)nn2)cc1 | 86.2% |
| COc1ccc(Nc2ncccc2NC(=O)c2cn(Cc3cccc(Oc4ccccc4)c3)nn2)cc1 | 82.9% |
| COCC(=O)NC/C=C/c1ccc2ncnc(Nc3ccc(Oc4ccc(C)nc4)c(C)c3)c2c1 | 10.8% |
| C1=C\COCc2cc(ccc2OCCN2CCCC2)Nc2nccc(n2)-c2cccc(c2)COC/1 | -8.53% (active) |
| CCOC(=O)C1=C(C)N=C2Sc3cccc(OC)c3N2[C@H]1c1ccccn1 | 96.4% |
| CC(C)OP(=O)(CCC(=O)c1c[nH]c2ccccc12)OC(C)C | 103% |
| O=C(Nc1cn[nH]c1-c1nc2ccc(CN3CCOCC3)cc2[nH]1)NC1CC1 | 37.6% |
| CCN1CCN(Cc2ccc(Cc3ncc(F)c(-c4cc(F)c5nc(C)n(C(C)C)c5c4)n3)nc2)CC1 | 29.3% |
| Oc1ccc(/C=N/Nc2nnc(N/N=C/c3ccc(O)cc3O)c3ccccc23)c(O)c1 | -0.934% (active) |
| COc1ccc2c(CCCc3ccc(Cl)cc3Cl)c3[n+](cc2c1OC)CCc1cc2c(cc1-3)OCO2 | 35.9% |
| CCOc1ccc(N=C(C)Nc2ccc(OCC)cc2)cc1 | 124% |
| CC1(O)CCC(Nc2cc(-c3ccc(C(F)(F)F)cc3)c(C#N)c3nc4ccccc4n23)CC1 (stereo not given) | 89.9% |
| O=C1C=CC2(NN=C(c3ccccc3)N2c2ccc(Cl)cc2)c2cccc(O)c21 (stereo not given) | 89.5% |
| CC1(C=O)NC(=O)NC1=O (stereo not given) | 102% |
| COc1ccc(S(=O)(=O)N(C(C)=O)c2ccccc2/C=C/c2cc[n+]([O-])cc2)cc1 | 39.2% |
| C=C1[C@@H](O)C[C@H]2C(C)(C)C[C@H](Cl)C[C@]2(C)[C@H]1C[C@H](O)[C@H]1CC(=O)NC1=O | -8.41% (active) |
| COC(=O)N[C@@H](C)CNc1nccc(-c2cn(C(C)C)nc2-c2cc(Cl)cc(NS(C)(=O)=O)c2F)n1 | 78.7% |

| Structure (SMILES) | growth |
| --- | --- |
| O=C(c1c(F)ccc(NS(=O)(=O)N2CC[C@@H](F)C2)c1F)c1c[nH]c2ncc(-c3cnc(C4CC4)nc3)cc12 | 21.6% |
| CCCC(=O)OCC1OC(n2cnc3c(=S)nc(N)[nH]c32)C(OC(=O)CCC)C1OC(=O)CCC (stereo not given) | 55.5% |
| Cc1c(Cn2c(C)nc3c(C(=O)O)cc(N4CCOCC4)cc32)cccc1C(F)(F)F | 98.8% |
| Cc1[nH]n(C(N)=S)c(=O)c1N=Nc1ccc(S(=O)(=O)Nc2ccncn2)cc1 | 128% |
| C=CCN1C(=O)c2cccc3c(-c4ccc5c(c4)ncn5C4CCCCC4)ccc(c23)C1=O | 93.9% |
| COc1cnc2c(c1)C(=O)c1c-2n(CCCN2CCC(N)CC2)c(=O)c2cc([N+](=O)[O-])ccc12 | 52.8% |
| CC(C)[C@@H](C)/C=C/[C@@H](C)[C@H]1CCC2=C3C=CC4=CC(=O)CC[C@]4(C)[C@H]3CC[C@@]21C | 93.9% |
| CCCCCCCC(=O)SCC/C=C/[C@@H]1CC(=O)NCc2cccc(n2)C2=N[C@@](C)(CS2)C(=O)N[C@@H](C(C)C)C(=O)O1 | -5.77% (active) |
| CCN1CCN(c2nc(C)cc(N(CCCNc3ccnc4cc(Cl)ccc34)Cc3ccc4c(c3)OCO4)n2)CC1 | -11.1% (active) |
| CNC(=O)c1cc(Oc2ccc3nc(NC(=O)Nc4ccc(Cl)c(C(F)(F)F)c4)sc3c2)ccn1 | 23.7% |
| CCOC(=O)c1sc(NC(=O)COc2ccc(/C=C3\Cc4ccc(Cl)cc4C3=O)cc2)nc1C | 103% |
| COC(=O)[C@@H](OC)[C@@H]1Cc2cc3cc(OC4CC(OC5CC(O)C(O)C(C)O5)C(O)C(C)O4)c(C)c(O)c3c(O)c2C(=O)[C@H]1OC1CC(OC2CC(OC3CC(C)(O)C(O)C(C)O3)C(O)C(C)O2)C(O)C(C)O1 (stereo not given in full) | 12.3% |
| O=C1C=CC2(NN=C(c3ccccc3)N2c2cccc(Cl)c2)C(Cl)=C1 (stereo not given) | 82.6% |
| COC(=O)CC[C@@H](C)[C@H]1CC[C@H]2C3CC[C@@H]4C[C@@H]5CC[C@]4(C)[C@@]3(O5)[C@H](Br)[C@@H](Br)[C@]12C (stereo not given in full) | 104% |
| O=c1[nH]c(N2CCOCC2)nc2scc(-c3ccccc3)c12 | 95% |
| COc1c(C(NC(=O)c2ccccc2)c2sccc2C)cc(Cl)c2cccnc12 (stereo not given) | 99.8% |
| CC(C)[C@@H]1CC[C@@H]2[C@@H]1[C@H](OC(=O)/C=C/c1ccccc1)[C@]1(C(C)C)C[C@@H](OC(=O)CO)[C@@]2(C)O1 | 105% |
| CN(C[C@@H]1COCCO1)S(=O)(=O)Nc1ccc2ccc3ncc(-c4cnn(C)c4)cc3c(=O)c2c1 | 26.3% |
| CCCCCCC1(/C=N/NC(N)=O)NC(=O)NC1=O (stereo not given) | 102% |
| Cc1cc(C)n(CC(=O)Nc2ccc(-c3nc4ccccc4s3)cc2)n1 | 99.9% |
